From PubChem BioAssay (NCATS)
Records with an inconclusive call do not appear. Active and inactive are the calls of the source. Calls come from the whole dose curve; as a rule, active = well fitted inhibition curve with a large enough effect; inconclusive = small, poorly fitted or top-dose-only effect; inactive = flat fitted curve, though single readings scatter.

Columns and labels:
[1] = qHTS profiling for inhibitors of Plasmodium falciparum proliferation (AID 504749); note: nearly all actives have a fitted effect of over 60% in size;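 for activity, negative = inhibition: 0% = DMSO vehicle and full inhibition = artemisinin control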; conditions: P. falciparum in erythrocytes, SYBR Green DNA, 72 h
Method in brief: (§1)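 Infected RBCs, 0.3% parasitemia/2.5% Hct final; cpd 72 h, 37 C, 5% CO2; lysis buffer with saponin/triton/SYBR Green I, o/n RT dark; FI 485/535; norm. to artemisinin (0.29 uM) and DMSO.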

3D7 = experiment: as above; conditions: P. falciparum in erythrocytes, SYBR Green DNA, 72 h; series mostly up to 28.7 µM
Method in brief: as §1

7G8 = experiment: as above; conditions: P. falciparum in erythrocytes, SYBR Green DNA, 72 h; series mostly up to 28.7 µM
Method in brief: as §1

AA1029 = experiment: as above; conditions: P. falciparum in erythrocytes, SYBR Green DNA, 72 h; series mostly up to 28.7 µM
Method in brief: as §1

AS120 = experiment: as above; conditions: P. falciparum in erythrocytes, SYBR Green DNA, 72 h; series mostly up to 28.7 µM
Method in brief: as §1

ATS189 = experiment: as above; conditions: P. falciparum in erythrocytes, SYBR Green DNA, 72 h; series mostly up to 28.7 µM
Method in brief: as §1

ATS95 = experiment: as above; conditions: P. falciparum in erythrocytes, SYBR Green DNA, 72 h; series mostly up to 28.7 µM
Method in brief: as §1

C2A = experiment: as above; conditions: P. falciparum in erythrocytes, SYBR Green DNA, 72 h; series mostly up to 28.7 µM
Method in brief: as §1

CP185 = experiment: as above; conditions: P. falciparum in erythrocytes, SYBR Green DNA, 72 h; series mostly up to 28.7 µM
Method in brief: as §1

CP191 = experiment: as above; conditions: P. falciparum in erythrocytes, SYBR Green DNA, 72 h; series mostly up to 28.7 µM
Method in brief: as §1

CP192 = experiment: as above; conditions: P. falciparum in erythrocytes, SYBR Green DNA, 72 h; series mostly up to 28.7 µM
Method in brief: as §1

CP194 = experiment: as above; conditions: P. falciparum in erythrocytes, SYBR Green DNA, 72 h; series mostly up to 28.7 µM
Method in brief: as §1

CP201 = experiment: as above; conditions: P. falciparum in erythrocytes, SYBR Green DNA, 72 h; series mostly up to 28.7 µM
Method in brief: as §1

CP203 = experiment: as above; conditions: P. falciparum in erythrocytes, SYBR Green DNA, 72 h; series mostly up to 28.7 µM
Method in brief: as §1

CP211 = experiment: as above; conditions: P. falciparum in erythrocytes, SYBR Green DNA, 72 h; series mostly up to 28.7 µM
Method in brief: as §1

CP215 = experiment: as above; conditions: P. falciparum in erythrocytes, SYBR Green DNA, 72 h; series mostly up to 28.7 µM
Method in brief: as §1

CP217 = experiment: as above; conditions: P. falciparum in erythrocytes, SYBR Green DNA, 72 h; series mostly up to 28.7 µM
Method in brief: as §1

CP237 = experiment: as above; conditions: P. falciparum in erythrocytes, SYBR Green DNA, 72 h; series mostly up to 28.7 µM
Method in brief: as §1

CP238 = experiment: as above; conditions: P. falciparum in erythrocytes, SYBR Green DNA, 72 h; series mostly up to 28.7 µM
Method in brief: as §1

[2] = at 28.7 µM (top of the series), parasite line A
[3] = at 28.7 µM (top of the series), parasite line B
[4] = at 12.8 µM (top of the series), parasite line A
[5] = at 12.8 µM (top of the series), parasite line B
Potency is the fitted concentration of half-maximal effect.

Oc1cc(O)c2c(c1)OC(c1ccc(O)c(O)c1)C(O)C2 (stereo not drawn)
inactive: activity, negative = inhibition [1, 2] -12.6% | activity, negative = inhibition [1, 3] -13.8% | Potency (3D7) | Potency (7G8) | Potency (AA1029) | Potency (AS120) | Potency (ATS189) | Potency (ATS95) | Potency (C2A) | Potency (CP185) | Potency (CP191) | Potency (CP192) | Potency (CP194) | Potency (CP201) | Potency (CP203) | Potency (CP211) | Potency (CP215) | Potency (CP217) | Potency (CP237) | Potency (CP238)

CC1=CCC(C(C)(C)O)CC1 (stereo not drawn)
inactive: activity, negative = inhibition [1, 2] 7.42% | activity, negative = inhibition [1, 3] 12.4% | Potency (3D7) | Potency (7G8) | Potency (AA1029) | Potency (AS120) | Potency (ATS189) | Potency (ATS95) | Potency (C2A) | Potency (CP185) | Potency (CP191) | Potency (CP192) | Potency (CP194) | Potency (CP201) | Potency (CP211) | Potency (CP215) | Potency (CP217) | Potency (CP237) | Potency (CP238)

O=C(O)c1cc(O)c2c(c1)[O][Bi][O]2
inactive: activity, negative = inhibition [1, 2] -9.75% | activity, negative = inhibition [1, 3] 14.4% | Potency (3D7) | Potency (7G8) | Potency (AA1029) | Potency (AS120) | Potency (ATS189) | Potency (ATS95) | Potency (C2A) | Potency (CP185) | Potency (CP191) | Potency (CP192) | Potency (CP194) | Potency (CP201) | Potency (CP211) | Potency (CP217) | Potency (CP237) | Potency (CP238)

Cc1ccccc1OCC(O)CNCCOc1ccc(C(N)=O)cc1 (stereo not drawn)
inactive: activity, negative = inhibition [1, 2] 11.2% | activity, negative = inhibition [1, 3] 8.46% | Potency (3D7) | Potency (7G8) | Potency (AA1029) | Potency (AS120) | Potency (ATS189) | Potency (ATS95) | Potency (C2A) | Potency (CP185) | Potency (CP191) | Potency (CP192) | Potency (CP194) | Potency (CP201) | Potency (CP203) | Potency (CP211) | Potency (CP215) | Potency (CP217) | Potency (CP237) | Potency (CP238)

CCOC(=O)C1=CC2(CC)CCCN3CCc4c(n1c1ccccc41)C32 (stereo not drawn)
active: Potency ([1]; parasite line A) 11.2 µM | Potency ([1]; parasite line B) 7.94 µM | Potency (3D7) 8.91 µM | Potency (7G8) 5.62 µM | Potency (AA1029) 11.2 µM | Potency (AS120) 11.2 µM | Potency (ATS189) 8.91 µM | Potency (ATS95) 11.2 µM | Potency (C2A) 10 µM | Potency (CP185) 8.91 µM | Potency (CP191) 8.91 µM | Potency (CP217) 11.2 µM | Potency (CP238) 8.91 µM

CC(C)(C)C(=O)OCOC(=O)[C@@H]1N2C(=O)[C@@H](N=CN3CCCCCC3)[C@H]2SC1(C)C
inactive: activity, negative = inhibition [1, 4] 1.15% | activity, negative = inhibition [1, 5] 5.1% | Potency (3D7) | Potency (7G8) | Potency (AA1029) | Potency (AS120) | Potency (ATS189) | Potency (ATS95) | Potency (C2A) | Potency (CP185) | Potency (CP191) | Potency (CP192) | Potency (CP194) | Potency (CP201) | Potency (CP203) | Potency (CP211) | Potency (CP215) | Potency (CP217) | Potency (CP237) | Potency (CP238)

Cc1cc(C(=O)NNCc2ccccc2)no1
inactive: activity, negative = inhibition [1, 4] 2.34% | activity, negative = inhibition [1, 5] -1.58% | Potency (3D7) | Potency (7G8) | Potency (AA1029) | Potency (AS120) | Potency (ATS189) | Potency (ATS95) | Potency (C2A) | Potency (CP185) | Potency (CP191) | Potency (CP192) | Potency (CP194) | Potency (CP201) | Potency (CP203) | Potency (CP211) | Potency (CP215) | Potency (CP217) | Potency (CP237) | Potency (CP238)

Cc1c(C)c2c(c(C)c1O)CC[C@@](C)(CCC[C@H](C)CCC[C@H](C)CCCC(C)C)O2
inactive: activity, negative = inhibition [1, 2] -10.2% | activity, negative = inhibition [1, 3] -2.69% | Potency (3D7) | Potency (7G8) | Potency (AA1029) | Potency (AS120) | Potency (ATS189) | Potency (ATS95) | Potency (C2A) | Potency (CP185) | Potency (CP191) | Potency (CP192) | Potency (CP194) | Potency (CP201) | Potency (CP203) | Potency (CP211) | Potency (CP215) | Potency (CP217) | Potency (CP237) | Potency (CP238)

CCOc1ccc(N=Nc2ccc(N)cc2N)cc1
inactive: activity, negative = inhibition [1, 3] 14.7% | Potency (3D7) | Potency (AA1029) | Potency (AS120) | Potency (ATS95) | Potency (C2A) | Potency (CP185) | Potency (CP191) | Potency (CP192) | Potency (CP194) | Potency (CP201) | Potency (CP203) | Potency (CP211) | Potency (CP215) | Potency (CP217) | Potency (CP237) | Potency (CP238)

CC(C)N=c1cc2n(-c3ccc(Cl)cc3)c3ccccc3nc-2cc1Nc1ccc(Cl)cc1
inactive: activity, negative = inhibition [1, 4] -13.2% | activity, negative = inhibition [1, 5] -1.3% | Potency (AA1029) | Potency (AS120) | Potency (ATS189) | Potency (ATS95) | Potency (C2A) | Potency (CP185) | Potency (CP191) | Potency (CP194) | Potency (CP201) | Potency (CP203) | Potency (CP211) | Potency (CP215) | Potency (CP217) | Potency (CP238)
active: Potency (7G8) 3.98 µM

COc1cc(-c2ccc(-[n+]3nc(-c4ccccc4)nn3-c3ccc([N+](=O)[O-])cc3)c(OC)c2)ccc1-[n+]1nc(-c2ccccc2)nn1-c1ccc([N+](=O)[O-])cc1
active: Potency ([1]; parasite line A) 10 µM | Potency ([1]; parasite line B) 11.2 µM | Potency (3D7) 11.2 µM | Potency (7G8) 11.2 µM | Potency (AA1029) 11.2 µM | Potency (C2A) 11.2 µM | Potency (CP185) 10 µM | Potency (CP191) 11.2 µM | Potency (CP192) 19 µM | Potency (CP201) 16.9 µM | Potency (CP211) 13.5 µM

CC[C@@]1(O)C(=O)OCc2c1cc1n(c2=O)Cc2cc3c([N+](=O)[O-])cccc3nc2-1
active: Potency ([1]; parasite line A) 4.47 µM | Potency (3D7) 5.01 µM | Potency (7G8) 5.01 µM | Potency (AA1029) 7.08 µM | Potency (AS120) 5.01 µM | Potency (ATS189) 7.94 µM | Potency (ATS95) 5.01 µM | Potency (C2A) 7.94 µM | Potency (CP185) 8.91 µM | Potency (CP191) 11.2 µM | Potency (CP194) 12 µM | Potency (CP215) 13.5 µM | Potency (CP217) 10 µM | Potency (CP237) 3.98 µM | Potency (CP238) 8.91 µM

O=S(=O)(O)c1cc(O)c2c(N=Nc3ccc(Nc4ccccc4)c4c(S(=O)(=O)O)cccc34)cc(S(=O)(=O)O)cc2c1
inactive: Potency (3D7) | Potency (AA1029) | Potency (ATS189) | Potency (ATS95) | Potency (C2A) | Potency (CP203) | Potency (CP237) | Potency (CP238)
